# Several values for one entry are separate records, joined by “and”; a condition that tells them apart may be missing. Equal entries are not always repeated. Records with an inconclusive call do not appear. Where a call stands in place of a potency, no number is given. More than one record can exist for a structure, and the calls need not agree. Activity calls are given as the source filed them. Unless noted, calls come from the whole dose curve; as a rule, active = well fitted curve in the direction sought with a large enough effect in the repeat runs; inconclusive = weak or mixed curves; inactive = no such curve, though single readings can be large; an effect the other way counts as inactive or inconclusive.
# Columns and labels:
# [1] = qHTS assay to identify small molecule agonists of the RXR signaling pathway - cell viability counter screen (AID 1159529); note: nearly all actives have a fitted effect of over 50% in size
# Procedure, shortened: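 Luminescence from CellTiter-Glo (30 min, RT) measured viability in the same wells as the beta-lactamase reporter readout. Cells: GeneBLAzer RXR-alpha HEK 293T, 2% charcoal-stripped FBS. Compound exposure 16 hr, 37 C.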
# [2] = qHTS assay to identify small molecule antagonists of the retinoid acid receptor (RAR) signaling pathway - cell viability counter screen (AID 1159551); note: nearly all actives have a fitted effect of over 35% in size
# Procedure, shortened: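 C3RL4 RARE-luciferase cells, 1,000/well, incubated overnight, then dosed with compound plus 1 uM retinol (final). After 6 hr at 37 C, viability read by CellTiter-Glo ATP luminescence following 30 min at room temperature.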
# [3] = qHTS assay to identify small molecule antagonists of the retinoic acid receptor (RAR) signaling pathway (AID 1159552; note: nearly all actives have a fitted effect of over 50% in size)
# Procedure, shortened: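 Luminescence from a RARE luciferase reporter in C3RL4 cells served as read-out. Cells received compounds together with 1 uM final retinol and incubated 6 hr at 37 C before detection reagent was added for 30 min at room temperature.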
# [4] = qHTS assay to identify small molecule agonists of the retinoic acid receptor (RAR) signaling pathway (AID 1159553); conditions: C3RL4 RARE luciferase reporter, agonist, 6 h; activation: at 73.3 µM (top of the series) unless noted; note: potency is the fitted concentration of half-maximal effect
# Procedure, shortened: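 C3RL4 RARE-luciferase cells were seeded at 1,000/well and grown overnight at 37 C, then exposed to compounds for 6 hr at 37 C, 5% CO2. Luciferase reagent was added and luminescence was read after 30 min at room temperature.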
# [5] = qHTS assay to identify small molecule antagonists of the estrogen related receptor (ERR) signaling pathway from Tox21 library - cell viability counter screen (AID 1224834); note: nearly all actives have a fitted effect of over 30% in size
# Procedure, shortened: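 ERR reporter cells, 2,000 per well, rested 6 h, then exposed to compound in DMSO for 17.5 hours at 37 C. Viability read as fluorescence after 30 min with CellTiter-Fluor.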
# [6] = biological target: Luciferin 4-monooxygenase (Photinus pyralis) (UniProt P08659); assay: qHTS assay to identify small molecule inhibitors of firefly luciferase (AID 1224835); note: nearly all actives have a fitted effect of over 25% in size; note: potency is the fitted concentration of half-maximal effect
# Sequence of Luciferin 4-monooxygenase (Photinus pyralis) (P08659 whole entry, looked up): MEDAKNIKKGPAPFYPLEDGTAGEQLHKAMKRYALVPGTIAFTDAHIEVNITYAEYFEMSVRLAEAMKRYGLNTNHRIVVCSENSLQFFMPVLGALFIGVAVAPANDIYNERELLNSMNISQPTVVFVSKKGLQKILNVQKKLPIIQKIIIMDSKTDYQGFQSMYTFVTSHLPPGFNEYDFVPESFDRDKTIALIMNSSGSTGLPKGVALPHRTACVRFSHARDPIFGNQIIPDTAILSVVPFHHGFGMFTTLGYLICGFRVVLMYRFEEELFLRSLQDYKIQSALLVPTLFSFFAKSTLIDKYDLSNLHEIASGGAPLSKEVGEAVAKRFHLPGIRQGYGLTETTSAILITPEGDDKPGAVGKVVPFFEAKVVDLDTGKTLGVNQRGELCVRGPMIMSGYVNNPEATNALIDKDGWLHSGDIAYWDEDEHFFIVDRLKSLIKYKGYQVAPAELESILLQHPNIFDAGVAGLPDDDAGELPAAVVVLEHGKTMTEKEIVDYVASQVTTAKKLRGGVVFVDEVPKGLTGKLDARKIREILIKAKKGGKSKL
# Procedure, shortened: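 Quantitative HTS format; KM concentrations of both substrates. Purified P. pyralis FLuc activity quantified from luminescence images.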
# [7] = qHTS assay to identify small molecule agonists of the constitutive androstane receptor (CAR) signaling pathway - cell viability counter screen (AID 1224836); note: nearly all actives have a fitted effect of over 45% in size
# Procedure, shortened: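 Viability read-out: CellTiter-Fluor fluorescence after 23 h compound exposure at 37 C/5% CO2 in double-stable HepG2-CYP2B6-hCAR cells, with PK11195 present at 0.75 uM final; compounds tested in 15-point titration.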
# [8] = qHTS assay to identify small molecule antagonists of the constitutive androstane receptor (CAR) signaling pathway - cell viability counter screen (AID 1224837); note: nearly all actives have a fitted effect of over 45% in size
# Procedure, shortened: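 HepG2 cells stably carrying hCAR and CYP2B6-2.2kb reporter, stimulated with 50 nM CITCO and compounds at 15 concentrations for 23 h at 37 C. Viability measured by CellTiter-Fluor fluorescence.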
# [9] = biological target: Nuclear receptor subfamily 1 group I member 3 (Homo sapiens) (UniProt Q14994); assay: qHTS assay to identify small molecule antagonists of the constitutive androstane receptor (CAR) signaling pathway (AID 1224838); note: nearly all actives have a fitted effect of over 40% in size
# Sequence of Nuclear receptor subfamily 1 group I member 3 (Homo sapiens) (Q14994 whole entry, looked up): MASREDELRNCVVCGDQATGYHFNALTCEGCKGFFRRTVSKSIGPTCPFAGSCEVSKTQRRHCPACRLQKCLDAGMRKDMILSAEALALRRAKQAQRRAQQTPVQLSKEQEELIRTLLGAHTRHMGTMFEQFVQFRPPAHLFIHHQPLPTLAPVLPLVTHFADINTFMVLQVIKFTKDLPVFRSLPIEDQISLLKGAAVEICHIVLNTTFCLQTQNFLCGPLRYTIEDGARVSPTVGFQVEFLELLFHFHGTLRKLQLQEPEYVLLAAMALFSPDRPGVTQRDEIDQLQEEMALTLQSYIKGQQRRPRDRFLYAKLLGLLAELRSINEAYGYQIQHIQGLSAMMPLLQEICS
# Procedure, shortened: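 HepG2 cells stably carrying hCAR and a CYP2B6-2.2kb luciferase reporter, seeded 4 hrs before compound (15 concentrations). Stimulated with 50 nM CITCO for 24 hr at 37 C. ONE-Glo luminescence read after 30 min at room temperature.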
# [10] = biological target: Nuclear receptor subfamily 1 group I member 3 (Homo sapiens) (UniProt Q14994); assay: qHTS assay to identify small molecule agonists of the constitutive androstane receptor (CAR) signaling pathway (AID 1224839); note: nearly all actives have a fitted effect of over 15% in size; note: potency is the fitted concentration of half-maximal effect
# Procedure, shortened: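 Luminescence read-out (ONE-Glo, 30 min, room temperature) from double-stable HepG2-CYP2B6-hCAR cells exposed 24 h to 15-point compound series in presence of 0.75 uM PK11195 final.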
# [11] = qHTS assay to identify small molecule antagonists of the estrogen related receptor signaling pathway with the pleiotropic PPARgamma coactivator (PGC) from Tox21 10K library - cell viability counter screen (AID 1224840; active = well fitted cell-killing curve with a large enough effect in the repeat runs, not every such curve was filed as active; note: nearly all actives have a fitted effect of over 40% in size)
# Procedure, shortened: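 PGC/ERR cells (2,000/well) plated 6 h, then compound-treated for 17.5 h at 37 C. Viability measured by CellTiter-Fluor fluorescence after 30 min at 37 C, multiplexed with the pathway assay.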
# [12] = biological target: Thyrotropin receptor (Homo sapiens) (UniProt P16473); assay: qHTS assay to identify small molecule agonists of the thyroid stimulating hormone receptor (TSHR) signaling pathway (AID 1224843; calls by dose curve; note: nearly all actives have a fitted effect of over 45% in size)
# Sequence of Thyrotropin receptor (Homo sapiens) (P16473 whole entry, looked up): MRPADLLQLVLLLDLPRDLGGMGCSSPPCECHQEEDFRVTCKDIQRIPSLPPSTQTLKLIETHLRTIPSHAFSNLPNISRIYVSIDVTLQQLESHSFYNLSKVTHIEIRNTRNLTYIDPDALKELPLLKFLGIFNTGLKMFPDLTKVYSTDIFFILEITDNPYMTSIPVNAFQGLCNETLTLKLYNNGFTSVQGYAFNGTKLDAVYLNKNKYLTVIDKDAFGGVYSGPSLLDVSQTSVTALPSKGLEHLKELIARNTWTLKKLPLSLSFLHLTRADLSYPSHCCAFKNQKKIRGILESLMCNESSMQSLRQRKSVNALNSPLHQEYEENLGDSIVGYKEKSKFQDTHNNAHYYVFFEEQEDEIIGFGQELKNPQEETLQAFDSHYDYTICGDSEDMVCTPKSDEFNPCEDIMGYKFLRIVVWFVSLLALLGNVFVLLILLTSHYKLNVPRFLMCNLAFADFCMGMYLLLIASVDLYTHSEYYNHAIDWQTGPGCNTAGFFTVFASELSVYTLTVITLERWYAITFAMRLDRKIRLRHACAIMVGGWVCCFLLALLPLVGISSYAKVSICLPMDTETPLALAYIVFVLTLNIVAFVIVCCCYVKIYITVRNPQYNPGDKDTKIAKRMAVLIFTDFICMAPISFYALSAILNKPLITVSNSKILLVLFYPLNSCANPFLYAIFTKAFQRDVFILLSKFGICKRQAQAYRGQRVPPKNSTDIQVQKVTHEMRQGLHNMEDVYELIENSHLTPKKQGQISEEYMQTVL
# Procedure, shortened: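 Cell line HEK293 with TSHR; density 800/well. Exposure 30 min RT. Readout HTRF cAMP (cAMP-d2/anti-cAMP-cryptate), 1 h RT before reading.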
# [13] = qHTS assay to identify small molecule antagonists of the estrogen related receptor (ERR) signaling pathway - cell viability counter screen (AID 1224818)
# Procedure, shortened: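 ERR cells, 2,000 per well, compound added after 6 h and incubated 17.5 h at 37 C. Viability read by CellTiter-Fluor fluorescence after a further 30 min at 37 C.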
# [14] = qHTS assay to identify small molecule antagonists of the estrogen related receptor signaling pathway with the pleiotropic PPARgamma coactivator (PGC) cell viability counter screen (AID 1224822)
# Procedure, shortened: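 PGC/ERR cells rested 6 h, then compound-treated 17.5 h at 37 C. CellTiter-Fluor added for 30 min at 37 C, viability measured by fluorescence intensity.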
# [15] = qHTS assay to identify small molecule antagonists of the estrogen related receptor signaling pathway with the pleiotropic PPARgamma coactivator (PGC) from Tox21 10K library (AID 1224841; call rule not given here; note: actives are mostly falling curves and most rising ones were filed inactive; nearly all actives have a fitted effect of over 50% in size)
# Procedure, shortened: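 PGC/ERR cell line, 2,000 cells/well, pre-incubated 6 hours at 37 C, then exposed to compounds for 18 hours at 37 C; luciferase read with One-Glo luminescence after 30 min at room temperature.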
# [16] = qHTS assay to identify small molecule agonists of the estrogen related receptor signaling pathway with the pleiotropic PPARgamma coactivator (PGC) from Tox21 10K library (AID 1224842); note: nearly all actives have a fitted effect of over 15% in size
# Procedure, shortened: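 PGC/ERR reporter cells (NTP line) were seeded 2,000 per well, rested 6 h at 37 C/5% CO2, then pin-dosed with compounds in DMSO for 18 h at 37 C; luciferase read by One-Glo luminescence after 30 min at room temperature.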
# [17] = qHTS assay to identify small molecule agonists of the estrogen related receptor (ERR) signaling pathway (AID 1224820)
# Procedure, shortened: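 ERR reporter cell line (from NTP), 2,000 cells/well, incubated 6 h before compound addition, then 18 h at 37 C. Luminescence measured 30 min after One-Glo reagent at room temperature.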
# [18] = test system: estrogen-related receptor alpha (ERRalpha) with PGC-1alpha coactivator, human; assay: qHTS assay to identify small molecule antagonists of the estrogen related receptor signaling pathway with the pleiotropic PPARgamma coactivator (PGC) (AID 1224821; calls by dose curve;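 note: lower luminescence signal means antagonism of PGC/ERR signalling; nearly all actives have a fitted effect of over 50% in size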)
# Procedure, shortened: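 PGC/ERR reporter cell line, plated 6 h before compound addition, then exposed 18 h at 37 °C. Luciferase activity read by luminescence 30 min after One-Glo addition; decrease indicates antagonism.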
# [19] = qHTS assay to identify small molecule agonists of the estrogen related receptor signaling pathway with the pleiotropic PPARgamma coactivator (PGC) (AID 1224823)
# Procedure, shortened: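 PGC/ERR reporter cells seeded 6 h, then exposed to compounds (23 nL in DMSO) for 18 h at 37 C. One-Glo luciferase luminescence read after 30 min at room temperature.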
SMILES,Potency [1],Potency [2],Potency [3],Potency [4],Potency [5],Potency [6],Potency [7],Potency [8],Potency [9],Potency [10],Potency [11],Potency [12],outcome [13],outcome [14],Potency [15],Potency [16],outcome [17],outcome [18],outcome [19]
CCC(Cc1c(I)cc(I)c(N)c1I)C(=O)O (centres undefined),inactive,inactive,inactive,inactive,inactive,inactive,inactive,inactive,inactive,47 µM (active),inactive,inactive,,,,,,,
NCCS(=O)(=O)O,inactive,inactive,inactive,28.4 µM (active) and inactive,inactive,41.5 µM (active) and inactive,inactive,inactive,,,inactive,inactive,inactive,inactive,,,,,
CC(=O)[C@@]1(O)CC[C@H]2[C@@H]3C[C@H](C)C4=CC(=O)C=C[C@]4(C)[C@@]3(F)[C@@H](O)C[C@@]21C,inactive,inactive,inactive,inactive,inactive,inactive,inactive,inactive,,inactive,inactive,,,,inactive,inactive,,,
Cc1cccc(Nc2ccccc2C(=O)O)c1C,inactive,inactive,inactive,inactive,inactive,79.6 µM (active),inactive,inactive,,inactive,inactive,,,,,,,,
C=C[Si](OCCOC)(OCCOC)OCCOC,inactive,inactive,inactive,inactive,inactive,inactive,inactive,inactive,,inactive,inactive,inactive,,,,,,,
C=CC(=O)OCCCC,inactive,inactive,inactive,inactive,inactive,inactive,inactive,inactive,inactive,inactive,inactive,inactive,,,inactive,inactive,,,
CC(=O)Oc1c(C)c(C)c2c(c1C)CC[C@@](C)(CCC[C@H](C)CCC[C@H](C)CCCC(C)C)O2,inactive,inactive,inactive,inactive,inactive,inactive,inactive,inactive,,inactive,inactive,inactive,,,inactive,inactive,,,
Nc1cc(Cl)c(N)c(Cl)c1,inactive,inactive,inactive,inactive,inactive,inactive,inactive,inactive,,inactive,inactive,inactive,,,,,,,
CCCCCCCCCCCCCO,inactive,inactive,inactive,inactive,inactive,82.5 µM (active),inactive,inactive,,inactive,inactive,,,,inactive,inactive,,,
COc1ccc2nc(N)sc2c1,inactive,inactive,inactive,19.3 µM (active),inactive,35.6 µM (active) and 31.7 µM (active),inactive,inactive,,54.5 µM (active) and 27.3 µM (active),inactive,inactive,,,,,,,
Clc1ccc(Sc2cc(Cl)c(Cl)cc2Cl)cc1,inactive,inactive,inactive,inactive,inactive,inactive,inactive,inactive,,inactive,inactive,inactive,,,,,,,
Cc1ccc(S(=O)(=O)O)cc1C,inactive,inactive,inactive,inactive,inactive,inactive,inactive,inactive,inactive,inactive,inactive,inactive,,,,,,,
CC1=CC(C)(C)Nc2ccccc21,inactive,inactive,inactive,inactive,inactive,inactive,inactive,inactive,,inactive,inactive,,,,inactive,inactive,,,
C=CC(C)(O)CCC=C(C)C (centres undefined),inactive,inactive,inactive,inactive,inactive,inactive,inactive,inactive,inactive,inactive,inactive,inactive,,,,,,,
CC(=O)Nc1ccc2c(c1)Cc1cc(NC(C)=O)ccc1-2,inactive,inactive,inactive,30.6 µM (active),inactive,inactive,inactive,inactive,,inactive and 7.7 µM (active),inactive,inactive,,,,,,,
C=CCCCCCCCCCC,inactive,inactive,inactive,inactive,inactive,inactive,inactive,inactive,,inactive,inactive,,,,,,,,
C1COCCN1,inactive,inactive,inactive,inactive,inactive,inactive,inactive,inactive,inactive,inactive,inactive,inactive,,,,,,,
ClC/C=C/CCl,inactive,inactive,inactive,inactive,inactive,inactive,inactive,inactive,,inactive,inactive,inactive,,,inactive,inactive,,,
CC1(C)NC(=O)N(c2ccc([N+](=O)[O-])c(C(F)(F)F)c2)C1=O,inactive,inactive,inactive,inactive,inactive,inactive,inactive,inactive,,inactive,inactive,inactive,inactive,inactive,inactive,inactive,inactive,inactive,inactive

# Source: PubChem BioAssay (Tox21)
